# Data published in paper PMC8384837, “Expanding the binding specificity for RNA recognition by a PUF domain”.
# Key:
# Test in all cases: yeast three-hybrid, YBZ-1, SC-Leu-His + 0.5 mM 3-AT, 4 days
# Conditions in all cases: tags: N-Gal4 AD-HA kept; label: inside an RPR1-promoter hybrid RNA with tandem MS2 sites; ssRNA
# PUM1 PUF domain R7-KYW = PUM1 PUF domain R7-KYW (Homo sapiens, UniProt Q14671 828-1176, S1079K;N1080Y;E1083W)
# Procedure, shortened: (§1)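 Repeat regions from input (SC-Leu) and selection (SC-Leu-His + 0.5 mM 3-AT) plates were PCR-amplified and Illumina-sequenced after four days of growth. The cells were strain YBZ-1 with a LexA–MS2 coat fusion and a HIS3 reporter, co-expressing Pumilio-1 PUF domain libraries and matching RNA elements from a centromeric plasmid. The interaction score is the log change in variant frequency from input to selection, taken in log2 with a pseudocount of 1 for absent variants.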
# PUM1 PUF domain R7-RPQ = PUM1 PUF domain R7-RPQ (Homo sapiens, UniProt Q14671 828-1176, S1079R;N1080P;E1083Q)
# Procedure, shortened: as §1
# PUM1 PUF domain R4-EPG = PUM1 PUF domain R4-EPG (Homo sapiens, UniProt Q14671 828-1176, N971E;H972P;Q975G)
# Procedure, shortened: as §1
# PUM1 PUF domain R4-VRG = PUM1 PUF domain R4-VRG (Homo sapiens, UniProt Q14671 828-1176, N971V;H972R;Q975G)
# Procedure, shortened: as §1
# PUM1 PUF domain R6-RWV = biological target: T1, PUM1 PUF domain R6-RWV (Homo sapiens, UniProt Q14671 828-1176, N1043R;Y1044W;Q1047V)
# T1 sequence: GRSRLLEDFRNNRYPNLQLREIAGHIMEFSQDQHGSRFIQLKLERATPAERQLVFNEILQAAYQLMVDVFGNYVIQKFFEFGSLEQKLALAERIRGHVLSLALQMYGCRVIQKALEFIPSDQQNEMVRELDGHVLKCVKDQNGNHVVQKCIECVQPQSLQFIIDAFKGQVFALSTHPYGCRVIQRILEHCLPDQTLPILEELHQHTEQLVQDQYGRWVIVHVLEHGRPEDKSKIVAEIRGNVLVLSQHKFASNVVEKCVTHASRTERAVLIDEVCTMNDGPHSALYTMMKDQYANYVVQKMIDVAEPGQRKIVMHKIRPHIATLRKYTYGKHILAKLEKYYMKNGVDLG
# Procedure, shortened: as §1
# PUM1 PUF domain R5-NCR = PUM1 PUF domain R5-NCR (Homo sapiens, UniProt Q14671 828-1176, C1007N;R1008C;Q1011R)
# Procedure, shortened: as §1
# PUM1 PUF domain R5-MHM = PUM1 PUF domain R5-MHM (Homo sapiens, UniProt Q14671 828-1176, C1007M;R1008H;Q1011M)
# Procedure, shortened: as §1
# PUM1 PUF domain R3-FRP = PUM1 PUF domain R3-FRP (Homo sapiens, UniProt Q14671 828-1176, C935F;Q939P)
# Procedure, shortened: as §1
# PUM1 PUF domain R1-GGE = PUM1 PUF domain R1-GGE (Homo sapiens, UniProt Q14671 828-1176, S863G;R864G;Q867E)
# Procedure, shortened: as §1
sequence,measurement,setting,value
GGCUAGAACUAGUGGAUCCCCCGGCGCCCGGCGGCUCGAGCCCGGGUAAGUCUAAAUAGUCUGCAUGCCGCCGGGCGCCAUGCCUGCAGGUCGACUCUAGAAAACAUG,binding signal,PUM1 PUF domain R7-KYW,3.27 log2 enrichment (interaction score)
same,binding signal,PUM1 PUF domain R7-RPQ,2.7 log2 enrichment (interaction score)
GGCUAGAACUAGUGGAUCCCCCGGCGCCCGGCGGCUCGAGCCCGGGUAAGUGUAAAUAGUCUGCAUGCCGCCGGGCGCCAUGCCUGCAGGUCGACUCUAGAAAACAUG,binding signal,PUM1 PUF domain R4-EPG,1.2 log2 enrichment (interaction score)
same,binding signal,PUM1 PUF domain R4-VRG,4.34 log2 enrichment (interaction score)
same,binding signal,PUM1 PUF domain R6-RWV,5.13 log2 enrichment (interaction score)
GGCUAGAACUAGUGGAUCCCCCGGCGCCCGGCGGCUCGAGCCCGGGUAAGUGUAUAUAGUCUGCAUGCCGCCGGGCGCCAUGCCUGCAGGUCGACUCUAGAAAACAUG,binding signal,PUM1 PUF domain R4-EPG,2.97 log2 enrichment (interaction score)
GGCUAGAACUAGUGGAUCCCCCGGCGCCCGGCGGCUCGAGCCCGGGUAAGUGUUAAUAGUCUGCAUGCCGCCGGGCGCCAUGCCUGCAGGUCGACUCUAGAAAACAUG,binding signal,PUM1 PUF domain R5-NCR,4.23 log2 enrichment (interaction score)
GGCUAGAACUAGUGGAUCCCCCGGCGCCCGGCGGCUCGAGCCCGGGUAAGUGUCAAUAGUCUGCAUGCCGCCGGGCGCCAUGCCUGCAGGUCGACUCUAGAAAACAUG,binding signal,PUM1 PUF domain R5-NCR,1.7 log2 enrichment (interaction score)
GGCUAGAACUAGUGGAUCCCCCGGCGCCCGGCGGCUCGAGCCCGGGUAAGUGUGAAUAGUCUGCAUGCCGCCGGGCGCCAUGCCUGCAGGUCGACUCUAGAAAACAUG,binding signal,PUM1 PUF domain R5-MHM,2.99 log2 enrichment (interaction score)
GGCUAGAACUAGUGGAUCCCCCGGCGCCCGGCGGCUCGAGCCCGGGUAAGUGUAAGUAGUCUGCAUGCCGCCGGGCGCCAUGCCUGCAGGUCGACUCUAGAAAACAUG,binding signal,PUM1 PUF domain R3-FRP,2.47 log2 enrichment (interaction score)
GGCUAGAACUAGUGGAUCCCCCGGCGCCCGGCGGCUCGAGCCCGGGUAAGUGAAAAUAGUCUGCAUGCCGCCGGGCGCCAUGCCUGCAGGUCGACUCUAGAAAACAUG,binding signal,PUM1 PUF domain R6-RWV,2.99 log2 enrichment (interaction score)
GGCUAGAACUAGUGGAUCCCCCGGCGCCCGGCGGCUCGAGCCCGGGUAAGUUUAAAUAGUCUGCAUGCCGCCGGGCGCCAUGCCUGCAGGUCGACUCUAGAAAACAUG,binding signal,PUM1 PUF domain R7-RPQ,5.16 log2 enrichment (interaction score)
GGCUAGAACUAGUGGAUCCCCCGGCGCCCGGCGGCUCGAGCCCGGGUAAGUGUAAAUGGUCUGCAUGCCGCCGGGCGCCAUGCCUGCAGGUCGACUCUAGAAAACAUG,binding signal,PUM1 PUF domain R1-GGE,2.22 log2 enrichment (interaction score)
